# Results: a collection of fitness landscapes (doi:10.1016/j.celrep.2020.107928)
# In all, about 81,000 sequences were measured (“one-hybrid fitness for binding parS DNA”: median about -0.17, highest 2% from about 0.51 on). The full list was thinned out, with the highest values kept by preference.
# B1: Caulobacter ParB omega fusion; a variant is named by its letters at X, in order, B8GW30 (parent)
# chain: MESVVVGEPGMSEGRRGLGRGLSALLGEVDAAPAQAPGEQLGGSREAPIEILQRNPDQPRRTFREEDLEDLSNSIREKGVLQPILVRPSPDTAGEYQIVAGERAWRAAQRAGLKTVPIMVRELDDLAVLEIGIIENVQRADLNVLEEALSYKVLMEKFERTQENIAQTIGKSXSHVANXMRLLXLPDEVQSYLVSGELTAXHARAIAAAADPVALAKQIIEGGLSVRETEALARKAPNLSAGKSKGGRPPRVKDTDTQALESDLSSVLGLDVSIDHRGSTGTLTITYATLEQLDDLCNRLTRGI
# Variants of: B1
# Assay: one-hybrid fitness for binding parS DNA (scaled: cognate 1, non-cognate 0); higher = stronger binding
# Settings: with parS DNA site
# Summary of the method: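 In E. coli USO, a HIS3 reporter with its site placed 19 bp from the promoter was used to select Caulobacter ParB variants randomised at four specificity codons. Growth lasted 48 hours at 37°C on histidine-free M9 containing 0.1 mM IPTG and 5 mM 3-AT. Fitness was taken as the log change in variant-to-wild-type read ratio from Illumina sequencing of pre- and post-selection plasmids, rescaled between the non-cognate and cognate sites.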
row,Variant,one-hybrid fitness for binding parS DNA
1,DATA,≤ 0.2
2,DLTA,≤ 0.2
3,RLTA,0.599
4,NLTA,≤ 0.2
5,HHAP,≤ 0.2
6,NDPH,≤ 0.2
7,RCLD,≤ 0.2
8,KLRG,≤ 0.2
9,RIAQ,≤ 0.2
10,RIAT,0.885
11,RIFR,≤ 0.2
12,RIFF,0.297
13,RIFT,0.834
14,RIAM,0.367
15,QSSH,≤ 0.2
16,PVNK,≤ 0.2
17,RQYY,0.494
18,RQVY,0.375
19,RQVS,0.937
20,RQKY,0.581
21,RQKS,0.864
22,RQKP,≤ 0.2
23,RQKD,≤ 0.2
24,RQVD,≤ 0.2
25,RQVN,0.316
26,TGHV,≤ 0.2

row,Variant,one-hybrid fitness for binding parS DNA
1,GPHD,≤ 0.2
2,RACY,0.435
3,RACG,0.971
4,RANE,≤ 0.2
5,RAYG,1.01
6,RACF,0.228
7,RARP,≤ 0.2
8,RAYD,≤ 0.2
9,RAYH,≤ 0.2
10,RANG,1
11,RARG,0.956
12,RANQ,≤ 0.2
13,RARD,≤ 0.2
14,PSYN,≤ 0.2
15,WIKS,≤ 0.2
16,SDEV,≤ 0.2
17,WGFG,≤ 0.2
18,PYGM,≤ 0.2
19,CARA,≤ 0.2
20,PAYT,≤ 0.2
21,APAI,≤ 0.2
22,YGRH,≤ 0.2
23,RAHG,1.01
24,RALG,1.01
25,RASR,≤ 0.2
26,RASF,0.234

row,Variant,one-hybrid fitness for binding parS DNA
1,RASG,1
2,RALD,≤ 0.2
3,RAHK,≤ 0.2
4,RAGP,≤ 0.2
5,RAGG,0.99
6,RAHP,0.241
7,RAGH,0.268
8,RALP,≤ 0.2
9,ACSG,≤ 0.2
10,LMLS,≤ 0.2
11,QSHN,≤ 0.2
12,TPPK,≤ 0.2
13,GNDG,≤ 0.2
14,GGIR,≤ 0.2
15,HVTA,≤ 0.2
16,LPSV,≤ 0.2
17,VEFL,≤ 0.2
18,RAQG,1
19,RADD,≤ 0.2
20,RAQY,0.469
21,RAQK,≤ 0.2
22,RADG,0.908
23,RADN,0.372
24,QSRC,≤ 0.2
25,AVDS,≤ 0.2
26,RKRK,≤ 0.2
